# In paper PMC7862700, “An all-to-all approach to the identification of sequence-specific readers for epigenetic DNA modifications on cytosine”:
# Legend:
# Test in all cases: DAPPL (digital affinity profiling via proximity ligation, sequencing); 10 mM Tris-HCl pH 7.5, 50 mM NaCl, 1 mM DTT, 4% glycerol, room temperature, 30 min; GST-TFs on glutathione beads, 16-mer random dsDNA library, 0.1% formaldehyde crosslink after washing; high values mean tight binding
# FLI1 = molecular target: T1, FLI1 (Homo sapiens, UniProt Q01543 1-452); conditions: protein: recombinant; tags: N-terminal GST; dsDNA, one strand shown
# T1 sequence: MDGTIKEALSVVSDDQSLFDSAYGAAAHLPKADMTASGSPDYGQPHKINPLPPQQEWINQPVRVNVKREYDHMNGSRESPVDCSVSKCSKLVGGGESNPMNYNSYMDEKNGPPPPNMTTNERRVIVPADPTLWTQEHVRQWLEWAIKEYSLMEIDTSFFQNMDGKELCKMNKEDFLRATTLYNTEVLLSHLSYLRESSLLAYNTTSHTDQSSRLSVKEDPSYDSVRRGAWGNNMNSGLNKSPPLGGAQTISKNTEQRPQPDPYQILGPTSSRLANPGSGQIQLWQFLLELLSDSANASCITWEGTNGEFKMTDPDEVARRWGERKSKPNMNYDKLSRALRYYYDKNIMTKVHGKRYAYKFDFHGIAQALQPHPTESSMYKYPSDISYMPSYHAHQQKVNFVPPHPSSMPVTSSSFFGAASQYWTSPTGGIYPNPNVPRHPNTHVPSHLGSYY
# Method in brief: (§1)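 GST fusions of human transcription factors were expressed in yeast and captured with glutathione beads. Once given DNA barcodes and pooled alongside a tag-only sample, they were incubated for 30 min at room temperature with 200 nmole of a random double-stranded 16-mer DNA library in Tris/NaCl/DTT/glycerol buffer, then washed, crosslinked (0.1% formaldehyde), proximity-ligated, PCR-amplified and sequenced on an Illumina NextSeq500. The binding signal of each hexamer is its read frequency for a factor divided by its frequency for the tag-only sample.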
# ELK1 = molecular target: T2, ELK1 (Homo sapiens, UniProt P19419 1-428); conditions: protein: recombinant; tags: N-terminal GST; dsDNA, one strand shown
# T2 sequence: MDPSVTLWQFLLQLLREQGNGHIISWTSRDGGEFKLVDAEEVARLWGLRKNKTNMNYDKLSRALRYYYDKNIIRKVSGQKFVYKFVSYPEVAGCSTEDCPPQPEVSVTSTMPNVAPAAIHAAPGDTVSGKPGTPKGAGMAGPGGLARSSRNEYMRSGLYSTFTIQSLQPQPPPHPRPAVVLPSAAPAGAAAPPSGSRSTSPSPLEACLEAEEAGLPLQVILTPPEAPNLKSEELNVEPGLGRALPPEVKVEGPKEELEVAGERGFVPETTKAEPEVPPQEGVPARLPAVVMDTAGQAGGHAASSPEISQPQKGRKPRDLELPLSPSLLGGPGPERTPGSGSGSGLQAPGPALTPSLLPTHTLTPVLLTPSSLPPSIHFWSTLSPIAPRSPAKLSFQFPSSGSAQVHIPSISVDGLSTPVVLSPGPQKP
# Method in brief: as §1
# GABPA = molecular target: T3, GABPA (Homo sapiens, UniProt Q06546 1-454); conditions: protein: recombinant; tags: N-terminal GST; dsDNA, one strand shown
# T3 sequence: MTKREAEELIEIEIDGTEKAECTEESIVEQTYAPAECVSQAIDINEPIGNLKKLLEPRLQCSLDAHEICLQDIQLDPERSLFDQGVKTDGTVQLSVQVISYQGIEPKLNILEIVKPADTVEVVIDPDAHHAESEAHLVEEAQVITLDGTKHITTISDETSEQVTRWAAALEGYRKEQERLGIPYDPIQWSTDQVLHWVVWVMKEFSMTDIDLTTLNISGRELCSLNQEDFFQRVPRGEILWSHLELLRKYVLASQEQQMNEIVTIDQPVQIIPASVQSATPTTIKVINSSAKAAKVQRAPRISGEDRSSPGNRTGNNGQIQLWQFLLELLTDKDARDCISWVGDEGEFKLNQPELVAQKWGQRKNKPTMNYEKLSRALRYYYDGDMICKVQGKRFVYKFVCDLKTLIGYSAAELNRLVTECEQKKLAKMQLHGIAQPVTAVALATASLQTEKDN
# Method in brief: as §1
# ERG = molecular target: T4, ERG (Homo sapiens, UniProt P11308 1-479); conditions: protein: recombinant; tags: N-terminal GST; dsDNA, one strand shown
# T4 sequence: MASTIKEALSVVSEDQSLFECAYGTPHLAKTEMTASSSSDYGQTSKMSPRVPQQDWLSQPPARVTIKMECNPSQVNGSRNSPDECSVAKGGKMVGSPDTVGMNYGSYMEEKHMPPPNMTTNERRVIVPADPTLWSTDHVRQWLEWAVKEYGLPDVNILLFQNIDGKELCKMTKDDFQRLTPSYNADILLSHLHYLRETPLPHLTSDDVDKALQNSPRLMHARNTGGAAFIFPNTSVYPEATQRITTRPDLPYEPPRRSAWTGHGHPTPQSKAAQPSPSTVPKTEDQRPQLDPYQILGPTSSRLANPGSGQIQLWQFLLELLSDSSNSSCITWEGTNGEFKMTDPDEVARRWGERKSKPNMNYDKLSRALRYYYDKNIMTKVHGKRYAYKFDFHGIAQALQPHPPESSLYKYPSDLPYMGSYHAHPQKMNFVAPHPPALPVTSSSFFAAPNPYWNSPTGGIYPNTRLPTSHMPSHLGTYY
# Method in brief: as §1
# ELF1 = ELF1 (Homo sapiens, UniProt P32519 1-619); conditions: protein: recombinant; tags: N-terminal GST; dsDNA, one strand shown
# Chain of ELF1 (P32519 whole entry): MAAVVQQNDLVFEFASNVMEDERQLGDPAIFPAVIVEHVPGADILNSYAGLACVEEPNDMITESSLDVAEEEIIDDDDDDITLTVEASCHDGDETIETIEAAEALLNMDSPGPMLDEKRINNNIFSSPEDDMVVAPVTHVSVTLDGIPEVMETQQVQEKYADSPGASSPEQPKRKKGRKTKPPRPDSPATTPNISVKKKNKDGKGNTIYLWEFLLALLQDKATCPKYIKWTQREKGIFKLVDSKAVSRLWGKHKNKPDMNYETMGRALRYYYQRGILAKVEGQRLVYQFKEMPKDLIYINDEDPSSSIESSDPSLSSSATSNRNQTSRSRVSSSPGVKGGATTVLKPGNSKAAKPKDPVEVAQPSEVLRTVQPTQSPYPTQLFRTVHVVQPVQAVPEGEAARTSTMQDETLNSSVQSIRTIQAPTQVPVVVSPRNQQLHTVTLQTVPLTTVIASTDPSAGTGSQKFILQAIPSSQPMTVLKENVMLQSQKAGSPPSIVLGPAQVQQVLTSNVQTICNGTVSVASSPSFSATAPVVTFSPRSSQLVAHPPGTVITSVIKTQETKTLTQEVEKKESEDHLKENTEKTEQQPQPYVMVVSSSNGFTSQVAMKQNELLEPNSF
# Method in brief: as §1
# EHF = molecular target: T5, EHF (Homo sapiens, UniProt Q9NZC4 1-300); conditions: protein: recombinant; tags: N-terminal GST; dsDNA, one strand shown
# T5 sequence: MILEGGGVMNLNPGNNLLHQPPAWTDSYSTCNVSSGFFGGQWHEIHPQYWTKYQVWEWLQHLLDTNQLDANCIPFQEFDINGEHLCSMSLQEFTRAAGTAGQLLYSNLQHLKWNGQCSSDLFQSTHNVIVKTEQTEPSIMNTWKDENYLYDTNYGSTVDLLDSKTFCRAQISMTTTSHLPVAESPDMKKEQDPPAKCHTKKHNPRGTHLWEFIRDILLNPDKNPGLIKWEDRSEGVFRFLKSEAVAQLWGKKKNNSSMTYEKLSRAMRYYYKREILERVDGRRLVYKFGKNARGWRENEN
# Method in brief: as §1
# SPI1 = SPI1 (Homo sapiens, UniProt P17947 1-270); conditions: protein: recombinant; tags: N-terminal GST; dsDNA, one strand shown
# Method in brief: as §1
# SPIB = SPIB (Homo sapiens, UniProt Q01892 1-262); conditions: protein: recombinant; tags: N-terminal GST; dsDNA, one strand shown
# Chain of SPIB (Q01892 whole entry): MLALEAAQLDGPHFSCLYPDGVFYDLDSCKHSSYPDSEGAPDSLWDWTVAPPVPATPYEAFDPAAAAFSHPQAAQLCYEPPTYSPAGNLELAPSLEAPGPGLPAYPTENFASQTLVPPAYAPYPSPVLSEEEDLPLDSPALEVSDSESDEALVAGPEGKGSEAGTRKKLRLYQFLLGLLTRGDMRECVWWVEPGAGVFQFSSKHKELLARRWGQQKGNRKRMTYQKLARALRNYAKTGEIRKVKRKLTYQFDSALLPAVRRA
# Method in brief: as §1
# ELK3 = molecular target: T6, ELK3 (Homo sapiens, UniProt P41970 1-407); conditions: protein: recombinant; tags: N-terminal GST; dsDNA, one strand shown
# T6 sequence: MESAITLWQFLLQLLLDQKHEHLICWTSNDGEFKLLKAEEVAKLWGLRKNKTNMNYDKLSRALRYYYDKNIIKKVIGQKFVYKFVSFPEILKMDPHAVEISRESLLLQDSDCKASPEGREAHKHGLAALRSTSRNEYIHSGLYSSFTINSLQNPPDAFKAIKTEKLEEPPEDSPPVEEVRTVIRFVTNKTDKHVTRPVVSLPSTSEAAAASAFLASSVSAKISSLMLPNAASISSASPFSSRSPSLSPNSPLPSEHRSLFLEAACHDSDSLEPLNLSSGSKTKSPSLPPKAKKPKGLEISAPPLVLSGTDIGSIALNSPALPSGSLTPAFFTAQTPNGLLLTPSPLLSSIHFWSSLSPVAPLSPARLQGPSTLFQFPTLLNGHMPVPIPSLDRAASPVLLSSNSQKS
# Method in brief: as §1
# FEV = molecular target: T7, FEV (Homo sapiens, UniProt Q99581 1-238); conditions: protein: recombinant; tags: N-terminal GST; dsDNA, one strand shown
# T7 sequence: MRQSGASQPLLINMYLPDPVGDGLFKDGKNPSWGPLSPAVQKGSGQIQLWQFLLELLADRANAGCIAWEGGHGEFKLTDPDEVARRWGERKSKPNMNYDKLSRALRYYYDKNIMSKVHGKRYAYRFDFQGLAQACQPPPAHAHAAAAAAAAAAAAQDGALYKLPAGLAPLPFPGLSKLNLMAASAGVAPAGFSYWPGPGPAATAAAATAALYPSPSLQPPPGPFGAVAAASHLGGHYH
# Method in brief: as §1
# ETV5 = ETV5 (Homo sapiens, UniProt P41161 1-510); conditions: protein: recombinant; tags: N-terminal GST; dsDNA, one strand shown
# Chain of ETV5 (P41161 whole entry): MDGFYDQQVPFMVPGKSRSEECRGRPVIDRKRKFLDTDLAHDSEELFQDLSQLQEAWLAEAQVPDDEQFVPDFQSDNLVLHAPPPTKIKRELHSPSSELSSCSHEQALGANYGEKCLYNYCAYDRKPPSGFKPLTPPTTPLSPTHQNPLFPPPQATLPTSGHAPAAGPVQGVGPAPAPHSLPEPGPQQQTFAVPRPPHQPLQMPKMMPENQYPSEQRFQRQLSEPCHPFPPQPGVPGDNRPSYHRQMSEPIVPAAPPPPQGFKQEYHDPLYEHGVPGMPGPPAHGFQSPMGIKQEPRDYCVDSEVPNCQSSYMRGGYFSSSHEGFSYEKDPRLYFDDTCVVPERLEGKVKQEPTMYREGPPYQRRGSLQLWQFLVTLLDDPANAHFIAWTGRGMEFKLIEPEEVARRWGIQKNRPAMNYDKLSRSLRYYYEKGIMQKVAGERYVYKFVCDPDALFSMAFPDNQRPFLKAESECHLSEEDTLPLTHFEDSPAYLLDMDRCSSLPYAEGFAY
# Method in brief: as §1
# HSF1 = HSF1 (Homo sapiens, UniProt Q00613 1-529); conditions: protein: recombinant; tags: N-terminal GST; chain copies: 3; dsDNA, one strand shown
# Chain of HSF1 (Q00613 whole entry): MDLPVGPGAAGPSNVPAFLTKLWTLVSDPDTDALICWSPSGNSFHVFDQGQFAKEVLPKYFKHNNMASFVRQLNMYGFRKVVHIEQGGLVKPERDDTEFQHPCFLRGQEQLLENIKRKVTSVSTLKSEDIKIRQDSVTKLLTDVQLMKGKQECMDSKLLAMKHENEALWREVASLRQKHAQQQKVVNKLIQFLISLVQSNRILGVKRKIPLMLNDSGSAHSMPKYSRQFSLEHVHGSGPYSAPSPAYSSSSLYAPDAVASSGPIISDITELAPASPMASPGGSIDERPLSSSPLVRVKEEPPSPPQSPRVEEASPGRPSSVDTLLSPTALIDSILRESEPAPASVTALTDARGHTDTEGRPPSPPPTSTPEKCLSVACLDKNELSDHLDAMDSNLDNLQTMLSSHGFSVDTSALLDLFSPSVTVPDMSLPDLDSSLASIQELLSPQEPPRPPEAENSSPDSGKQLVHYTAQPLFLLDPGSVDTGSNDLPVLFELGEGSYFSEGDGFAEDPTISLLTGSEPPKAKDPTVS
# Method in brief: as §1
# SPIC = molecular target: T8, SPIC (Homo sapiens, UniProt Q8N5J4 1-248); conditions: protein: recombinant; tags: N-terminal GST; dsDNA, one strand shown
# T8 sequence: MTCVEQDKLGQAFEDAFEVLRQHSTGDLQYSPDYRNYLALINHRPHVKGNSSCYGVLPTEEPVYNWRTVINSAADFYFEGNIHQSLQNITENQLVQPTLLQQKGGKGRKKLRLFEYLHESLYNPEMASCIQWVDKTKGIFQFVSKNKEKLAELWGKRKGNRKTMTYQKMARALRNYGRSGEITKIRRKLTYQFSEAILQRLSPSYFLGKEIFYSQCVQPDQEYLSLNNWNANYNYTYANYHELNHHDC
# Method in brief: as §1
# ELF4 = ELF4 (Homo sapiens, UniProt Q99607 1-663); conditions: protein: recombinant; tags: N-terminal GST; dsDNA, one strand shown
# Chain of ELF4 (Q99607 whole entry): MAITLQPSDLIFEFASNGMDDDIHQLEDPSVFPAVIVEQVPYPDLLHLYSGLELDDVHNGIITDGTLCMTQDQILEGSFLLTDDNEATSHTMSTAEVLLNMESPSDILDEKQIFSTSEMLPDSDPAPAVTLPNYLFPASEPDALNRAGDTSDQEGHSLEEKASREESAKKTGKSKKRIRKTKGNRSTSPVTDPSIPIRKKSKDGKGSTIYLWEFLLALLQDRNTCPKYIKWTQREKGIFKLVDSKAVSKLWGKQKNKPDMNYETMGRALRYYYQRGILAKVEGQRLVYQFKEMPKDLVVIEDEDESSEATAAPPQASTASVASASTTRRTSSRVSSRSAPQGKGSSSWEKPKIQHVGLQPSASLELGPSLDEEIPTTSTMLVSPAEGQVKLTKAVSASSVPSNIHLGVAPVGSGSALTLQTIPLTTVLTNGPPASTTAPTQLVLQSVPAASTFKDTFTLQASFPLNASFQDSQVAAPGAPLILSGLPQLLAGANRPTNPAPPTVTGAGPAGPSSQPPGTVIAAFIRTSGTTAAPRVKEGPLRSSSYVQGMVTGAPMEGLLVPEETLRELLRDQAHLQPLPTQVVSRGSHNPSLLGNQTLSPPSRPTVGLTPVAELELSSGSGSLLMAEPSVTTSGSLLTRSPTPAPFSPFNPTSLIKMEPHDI
# Method in brief: as §1
# ELK4 = molecular target: T9, ELK4 (Homo sapiens, UniProt P28324-2 1-405); conditions: protein: recombinant; tags: N-terminal GST; dsDNA, one strand shown
# T9 sequence: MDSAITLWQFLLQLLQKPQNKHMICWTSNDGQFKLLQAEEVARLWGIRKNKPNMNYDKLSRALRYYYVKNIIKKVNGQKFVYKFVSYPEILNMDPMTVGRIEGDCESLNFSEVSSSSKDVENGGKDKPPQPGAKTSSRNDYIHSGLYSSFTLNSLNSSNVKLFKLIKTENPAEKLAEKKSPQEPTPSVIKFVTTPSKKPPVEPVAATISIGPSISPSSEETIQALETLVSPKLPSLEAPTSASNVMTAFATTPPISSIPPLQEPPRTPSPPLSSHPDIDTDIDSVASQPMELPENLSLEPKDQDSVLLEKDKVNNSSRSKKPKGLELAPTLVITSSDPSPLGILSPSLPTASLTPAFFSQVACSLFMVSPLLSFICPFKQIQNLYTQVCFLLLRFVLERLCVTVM
# Method in brief: as §1
# ETV2 = molecular target: T10, ETV2 (Homo sapiens, UniProt O00321 1-342); conditions: protein: recombinant; tags: N-terminal GST; dsDNA, one strand shown
# T10 sequence: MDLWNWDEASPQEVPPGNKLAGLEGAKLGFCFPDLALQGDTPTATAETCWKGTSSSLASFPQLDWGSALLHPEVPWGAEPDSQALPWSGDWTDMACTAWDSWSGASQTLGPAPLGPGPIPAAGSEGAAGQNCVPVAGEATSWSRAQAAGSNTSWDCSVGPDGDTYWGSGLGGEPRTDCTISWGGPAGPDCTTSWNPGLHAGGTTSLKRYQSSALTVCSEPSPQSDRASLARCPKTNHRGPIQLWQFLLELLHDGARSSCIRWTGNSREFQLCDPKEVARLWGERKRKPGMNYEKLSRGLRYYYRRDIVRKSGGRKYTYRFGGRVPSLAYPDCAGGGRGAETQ
# Method in brief: as §1
# ELF3 = molecular target: T11, ELF3 (Homo sapiens, UniProt P78545 1-371); conditions: protein: recombinant; tags: N-terminal GST; dsDNA, one strand shown
# T11 sequence: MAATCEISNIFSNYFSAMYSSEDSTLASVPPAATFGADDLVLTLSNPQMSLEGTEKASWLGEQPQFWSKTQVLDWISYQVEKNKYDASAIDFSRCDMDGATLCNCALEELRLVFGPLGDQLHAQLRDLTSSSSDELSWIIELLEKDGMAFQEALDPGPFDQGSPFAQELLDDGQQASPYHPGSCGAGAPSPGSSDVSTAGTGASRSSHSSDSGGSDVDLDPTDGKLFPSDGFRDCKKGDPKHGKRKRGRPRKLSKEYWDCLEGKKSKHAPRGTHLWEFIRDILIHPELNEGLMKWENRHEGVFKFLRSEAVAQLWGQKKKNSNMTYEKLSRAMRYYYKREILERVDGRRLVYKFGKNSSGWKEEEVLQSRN
# Method in brief: as §1
# CRX = CRX (Homo sapiens, UniProt O43186 1-299); conditions: protein: recombinant; tags: N-terminal GST; dsDNA, one strand shown
# Chain of CRX (O43186 whole entry): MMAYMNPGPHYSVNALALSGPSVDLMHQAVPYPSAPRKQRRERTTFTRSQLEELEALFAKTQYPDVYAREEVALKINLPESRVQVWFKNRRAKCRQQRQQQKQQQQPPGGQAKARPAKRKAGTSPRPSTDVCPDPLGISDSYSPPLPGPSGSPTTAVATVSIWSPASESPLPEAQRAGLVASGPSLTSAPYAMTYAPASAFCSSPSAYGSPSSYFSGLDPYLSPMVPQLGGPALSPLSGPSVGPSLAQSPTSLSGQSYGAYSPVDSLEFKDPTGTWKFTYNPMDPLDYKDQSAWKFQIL
# Method in brief: as §1
# ETV1 = ETV1 (Homo sapiens, UniProt P50549 1-477); conditions: protein: recombinant; tags: N-terminal GST; dsDNA, one strand shown
# Chain of ETV1 (P50549 whole entry): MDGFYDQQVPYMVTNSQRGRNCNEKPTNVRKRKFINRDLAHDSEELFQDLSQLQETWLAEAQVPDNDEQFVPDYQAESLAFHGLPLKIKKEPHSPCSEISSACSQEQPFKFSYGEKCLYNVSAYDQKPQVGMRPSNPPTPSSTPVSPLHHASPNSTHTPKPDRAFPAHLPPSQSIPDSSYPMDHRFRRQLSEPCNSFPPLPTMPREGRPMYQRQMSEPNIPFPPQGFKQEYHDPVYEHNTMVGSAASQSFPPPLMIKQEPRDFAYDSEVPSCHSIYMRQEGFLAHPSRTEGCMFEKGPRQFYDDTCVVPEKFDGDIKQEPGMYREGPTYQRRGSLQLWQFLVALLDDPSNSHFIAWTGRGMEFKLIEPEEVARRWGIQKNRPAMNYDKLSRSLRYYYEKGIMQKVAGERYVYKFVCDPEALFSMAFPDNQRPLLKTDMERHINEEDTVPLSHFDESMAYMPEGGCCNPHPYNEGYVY
# Method in brief: as §1
sequence,measurement,setting,value
ATCCCC,binding signal,FLI1,"1.47 fold enrichment (6-mer frequency, TF over GST control)"
same,binding signal,ELK1,"1.46 fold enrichment (6-mer frequency, TF over GST control)"
same,binding signal,GABPA,"1.35 fold enrichment (6-mer frequency, TF over GST control)"
same,binding signal,ERG,"1.52 fold enrichment (6-mer frequency, TF over GST control)"
same,binding signal,ELF1,"1.5 fold enrichment (6-mer frequency, TF over GST control)"
same,binding signal,EHF,"1.46 fold enrichment (6-mer frequency, TF over GST control)"
same,binding signal,SPI1,"1.39 fold enrichment (6-mer frequency, TF over GST control)"
same,binding signal,SPIB,"1.39 fold enrichment (6-mer frequency, TF over GST control)"
same,binding signal,ELK3,"1.2 fold enrichment (6-mer frequency, TF over GST control)"
same,binding signal,FEV,"1.44 fold enrichment (6-mer frequency, TF over GST control)"
same,binding signal,ETV5,"1.37 fold enrichment (6-mer frequency, TF over GST control)"
same,binding signal,HSF1,"1.78 fold enrichment (6-mer frequency, TF over GST control)"
same,binding signal,SPIC,"1.37 fold enrichment (6-mer frequency, TF over GST control)"
same,binding signal,ELF4,"1.37 fold enrichment (6-mer frequency, TF over GST control)"
same,binding signal,ELK4,"1.44 fold enrichment (6-mer frequency, TF over GST control)"
same,binding signal,ETV2,"1.39 fold enrichment (6-mer frequency, TF over GST control)"
same,binding signal,ELF3,"1.53 fold enrichment (6-mer frequency, TF over GST control)"
same,binding signal,CRX,"2.37 fold enrichment (6-mer frequency, TF over GST control)"
same,binding signal,ETV1,"1.43 fold enrichment (6-mer frequency, TF over GST control)"
